This passage reports growth results from PubChem BioAssay (NCI).

Holding throughout (assay): NCI-60 one-dose screen, 48 h (100 = growth as untreated, 0 = no growth, -100 = all killed)
The test system of one experiment is SR leukemia. Particulars: 10 µM unless noted.
The next experiment deals with RPMI-8226 leukemia. Particulars: 10 µM unless noted.
Another experiment deals with OVCAR-8 ovarian. The following applies: 10 µM unless noted.
A further experiment has as its system OVCAR-5 ovarian. The following applies: 10 µM unless noted.
The next experiment concerns OVCAR-4 ovarian. The following applies: 10 µM unless noted.
The next experiment has as its system SK-OV-3 ovarian. Particulars: 10 µM unless noted.
A further experiment deals with IGROV1 ovarian. Particulars: 10 µM unless noted.
The next experiment deals with HS 578T breast. Particulars: 10 µM.
Another experiment has as its system NCI/ADR-RES ovarian. Particulars: 10 µM unless noted.
In another experiment the test system is T-47D breast. The following applies: 10 µM unless noted.
Another experiment has as its system BT-549 breast. Particulars: 10 µM unless noted.
The next experiment has as its system MDA-MB-435 melanoma. The following applies: 10 µM unless noted.
The subject of another experiment is SW-620 colon. Particulars: 10 µM unless noted.
The subject of another experiment is HCT-116 colon. Particulars: 10 µM unless noted.
In a further experiment the test system is KM12 colon. Particulars: 10 µM unless noted.
A further experiment relates to OVCAR-3 ovarian. The following applies: 10 µM unless noted.
Another experiment relates to MCF7 breast. The following applies: 10 µM unless noted.
A further experiment deals with HCC-2998 colon. The following applies: 10 µM.

About 83,000 compounds went through this panel and 20% of them were active in at least one assay; those are over-represented in the sample as a whole.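 The endpoint reported here, percent growth, reads 100 for growth as untreated, 0 for no net growth and -100 for all cells dead.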 A number with no mark means an inactive call. The source made the active and inactive calls. The calls were made as follows: active = growth percent below 10; inactive = the rest.

Take `Clc1ccc(/C=C/c2cc(N3CCOCC3)c3cc(Cl)c(Cl)cc3n2)cc1`: the growth with SR leukemia is 59.4%; in the experiment on RPMI-8226 leukemia, -40.9% (active); with OVCAR-8 ovarian it was 100%; in the experiment on OVCAR-5 ovarian, 105%; in the experiment on OVCAR-4 ovarian, 101%; in the experiment on SK-OV-3 ovarian, 105%. Further, the growth in the experiment with IGROV1 ovarian was 94.3%; in the experiment with HS 578T breast it was 102%; in the experiment with NCI/ADR-RES ovarian, 90.2%; in the experiment on T-47D breast, 91.3%; in the experiment on BT-549 breast, -20.4% (active); in the experiment on MDA-MB-435 melanoma it was 91%. The growth in the experiment with SW-620 colon was 111%; in the experiment on HCT-116 colon, 98.3%; with KM12 colon it was 63.5%.

As to `CNC(=O)c1ccccc1Nc1nc(Nc2ccc3c(c2OC)CCC[C@H](N2CCN(CCO)CC2)C3)ncc1Cl`, the growth was -5.84% (active) in the experiment with SR leukemia; -13% (active) in the experiment on RPMI-8226 leukemia; 12.5% with OVCAR-8 ovarian; 11.1% in the experiment with OVCAR-5 ovarian; 4.95% (active) in the experiment with OVCAR-4 ovarian; -6.83% (active) in the experiment with SK-OV-3 ovarian. Also, the growth with IGROV1 ovarian was -36.9% (active); in the experiment on OVCAR-3 ovarian it was 30.7%; in the experiment with NCI/ADR-RES ovarian it was 14%; in the experiment on T-47D breast, -23.1% (active); with MDA-MB-435 melanoma, -27.6% (active); in the experiment with SW-620 colon, -19.9% (active). Moreover, the values for the growth with MCF7 breast, in the experiment on HCT-116 colon and in the experiment on KM12 colon were 6.63% (active), -62.6% (active) and -27.3% (active), respectively.

In the case of `ClCc1ccc(-c2ccc(Cn3cnc4nc(Cl)nc(Cl)c43)cc2)cc1`, the growth was -37.1% (active) in the experiment with SR leukemia; -55.8% (active) with RPMI-8226 leukemia; -72.1% (active) in the experiment with OVCAR-8 ovarian; -11.1% (active) with OVCAR-5 ovarian; 46.6% in the experiment with OVCAR-4 ovarian; 72.5% in the experiment on SK-OV-3 ovarian. The growth is 21% with IGROV1 ovarian; -77.6% (active) with OVCAR-3 ovarian; 24.8% with NCI/ADR-RES ovarian; -10.5% (active) in the experiment with T-47D breast; -19.5% (active) in the experiment with MDA-MB-435 melanoma; -46.8% (active) in the experiment with SW-620 colon. The growth in the experiment with MCF7 breast is -42.4% (active); in the experiment with HCT-116 colon it was -72.4% (active); in the experiment on KM12 colon, -63% (active).

In the case of `N[C@@H]1CCCN(c2c(/C=C3\SC(=O)NC3=O)cccc2-c2ccccc2)C1`, the growth with SR leukemia was 22.1%; in the experiment on RPMI-8226 leukemia, 13%; with OVCAR-8 ovarian it was 61.1%; with OVCAR-5 ovarian, 64.4%; with OVCAR-4 ovarian it was 11.4%; in the experiment on SK-OV-3 ovarian, 63.6%. The growth is 54.2% with OVCAR-3 ovarian; 88.1% in the experiment with NCI/ADR-RES ovarian; 25.7% in the experiment with T-47D breast; 0.186% (active) in the experiment with BT-549 breast; 56.7% in the experiment with MDA-MB-435 melanoma; 45.3% with MCF7 breast. Besides, the growth was 50.6% in the experiment with HCT-116 colon and 60.3% in the experiment on KM12 colon.

In the case of `CCCCCCCC(=O)SCC/C=C/[C@@H]1CC(=O)NCc2cccc(n2)C2=N[C@@](C)(CS2)C(=O)N[C@@H](C(C)C)C(=O)O1`, the growth in the experiment with SR leukemia is 13.7%; with RPMI-8226 leukemia, 14.3%; with OVCAR-8 ovarian, 7.64% (active); in the experiment on OVCAR-5 ovarian, 6.82% (active); in the experiment on OVCAR-4 ovarian it was 18.3%; in the experiment on IGROV1 ovarian, 3.42% (active). The growth with OVCAR-3 ovarian was -26.5% (active); in the experiment on HS 578T breast, 15.4%; with NCI/ADR-RES ovarian, 6.46% (active); in the experiment with T-47D breast, -14.1% (active); in the experiment on BT-549 breast, 32%; in the experiment on MDA-MB-435 melanoma, -9.48% (active). For the same compound, the growth in the experiment on SW-620 colon is 3.63% (active); in the experiment with HCT-116 colon it was -27.7% (active); in the experiment on HCC-2998 colon it was -73.4% (active); in the experiment on KM12 colon, 3.74% (active).

Take `CCCCCCCCCCCC[n+]1ccccc1`: the growth was -20.7% (active) with SR leukemia; -39.2% (active) in the experiment on RPMI-8226 leukemia; 0.812% (active) with OVCAR-8 ovarian; 14.6% in the experiment with OVCAR-5 ovarian; 14.9% with OVCAR-4 ovarian; -37.5% (active) with IGROV1 ovarian. Moreover, the growth in the experiment with OVCAR-3 ovarian was -32.9% (active); in the experiment on HS 578T breast it was 6.1% (active); with NCI/ADR-RES ovarian, 75.4%; with T-47D breast it was 4.67% (active); in the experiment on BT-549 breast, -37.4% (active); in the experiment with MDA-MB-435 melanoma it was -16.5% (active). Moreover, the growth with SW-620 colon is 10.7%; in the experiment with MCF7 breast, 5.23% (active); in the experiment on HCT-116 colon, 6.26% (active); in the experiment with HCC-2998 colon it was 9.96% (active); with KM12 colon, -48.1% (active).

For the compound `C/C(=N\NC(=O)Cn1c(-c2ccc(S(C)(=O)=O)cc2)nc2ccccc21)c1ccc(Cl)cc1`, the growth was 87.9% in the experiment with SR leukemia; 87.1% in the experiment on RPMI-8226 leukemia; 80.9% in the experiment with OVCAR-8 ovarian; 106% in the experiment with OVCAR-5 ovarian; 100% in the experiment on OVCAR-4 ovarian; 94.9% in the experiment on SK-OV-3 ovarian. The growth was 96.6% with OVCAR-3 ovarian; 103% in the experiment on NCI/ADR-RES ovarian; 81.3% in the experiment on T-47D breast; 85% in the experiment with BT-549 breast; 97.4% in the experiment with MDA-MB-435 melanoma; 101% with SW-620 colon. For the same compound, the growth is 82.9% in the experiment with MCF7 breast, 83.1% with HCT-116 colon, 106% in the experiment on HCC-2998 colon and 95.6% in the experiment with KM12 colon.

Turning to `COc1cc(F)c(F)c(Nc2ccc(I)cc2F)c1NS(=O)(=O)C1(C[C@H](O)CO)CC1`, the growth in the experiment on SR leukemia is 57.7%; in the experiment on RPMI-8226 leukemia it was 37.8%; with OVCAR-8 ovarian, 45.7%; with OVCAR-5 ovarian, 13.5%; with OVCAR-4 ovarian, 46%; in the experiment with SK-OV-3 ovarian it was 51.3%. Also, the growth with OVCAR-3 ovarian is 83.1%; with NCI/ADR-RES ovarian, 45.5%; with T-47D breast it was 22.6%; in the experiment with BT-549 breast it was 62.1%; with MDA-MB-435 melanoma, 24.3%; with SW-620 colon it was 19.3%. Moreover, the growth in the experiment on MCF7 breast was 61.5%; in the experiment with HCT-116 colon, 11.2%; in the experiment with HCC-2998 colon, -23.6% (active); with KM12 colon, 24.2%.

In the case of `COc1ccc(-c2ccc3ncc4c(c3c2)n(-c2ccc(N3CCNCC3)c(C(F)(F)F)c2)c(=O)n4C)cn1`, the growth in the experiment with SR leukemia was -34.6% (active); with RPMI-8226 leukemia it was -46.3% (active); in the experiment with OVCAR-8 ovarian it was -62.9% (active); in the experiment on OVCAR-5 ovarian, -80.6% (active); with OVCAR-4 ovarian, -76.9% (active); in the experiment with SK-OV-3 ovarian, -83.9% (active). The growth in the experiment on OVCAR-3 ovarian is -91.1% (active); in the experiment on NCI/ADR-RES ovarian it was -70% (active); in the experiment with T-47D breast, -66.9% (active); in the experiment on BT-549 breast, -63.6% (active); in the experiment on MDA-MB-435 melanoma, -88.3% (active); in the experiment with SW-620 colon it was -78.4% (active). In addition, the growth in the experiment with MCF7 breast is -63% (active); in the experiment on HCT-116 colon, -69.8% (active); in the experiment with HCC-2998 colon it was -93.2% (active); with KM12 colon it was -95.8% (active).
